# Assay results: PubChem BioAssay AID686979 (National Center for Advancing Translational Sciences (NCATS), 2013)
# Among all 420,000 compounds or so, about 50,000 (12%) were called active. Another 26% or so got no clear call; they are omitted. The entries come from a sample that favours actives as a whole. Unmarked numbers belong to inactive results. Calls come from the whole dose curve; as a rule, active = well fitted inhibition curve with a large enough effect; inconclusive = small, poorly fitted or top-dose-only effect; inactive = flat fitted curve, though single readings scatter.
# Experiment: qHTS for Inhibitors of human tyrosyl-DNA phosphodiesterase 1 (TDP1): qHTS in cells in presence of CPT; note: nearly all actives have a fitted effect of over 55% in size
# Details: chicken DT40 Tdp1-/-;hTDP1 cells + 20 nM CPT, ATP luminescence, 48 h; series mostly up to 46.2 µM; activity change, negative = growth inhibition: at the top concentration
# How it was run: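 Cell growth measured by CellTiter-Glo luminescence after a minimum 48 h, 37 C compound exposure with 20 nM CPT in Tdp1-knockout DT40 cells stably expressing hTDP1, seeded 400/well; qHTS titration format.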
# % is set by controls: 0 for no effect and ±100 for the full control effect; potency is the fitted concentration of half-maximal effect.
Compound,"activity change, negative = growth inhibition",Potency
CCC1CN(CCNC(=O)c2cccc(C)n2)Cc2cc(OC)ccc2O1 (stereo unspecified),5.22% [at 9.04 µM],–
CCOC(=O)c1ccc(S(=O)(=O)N(CCO)Cc2cc3cc(OC)c(OC)cc3[nH]c2=O)cc1,6.26%,–
O=C(c1cnccn1)N1CCC2(CCCN(Cc3ccccc3)C2)CC1,20.2%,–
CCC(CC)c1nn2cc(-c3ccccc3)nc2s1,-21.2%,–
COc1ccccc1NC(=O)/C=C/C(N)=O,–,2.06 µM (active)
CC1CCCCC1NC(=O)COc1ccc(C#N)cc1 (stereo unspecified),-13.3%,–
C=CCn1c(=NC(=O)c2ccc(S(=O)(=O)N3CCCC3)cc2)sc2cc(NC(C)=O)ccc21,-24.1%,–
COc1ccc(CCNC(=O)CC2SC(=Nc3cc(C)cc(C)c3)NC2=O)cc1OC (stereo unspecified),-27.2%,–
Cc1nc(Nc2ccc(S(=O)(=O)N3CCCC3)cc2)c2nnn(Cc3ccccc3)c2n1,0.0843%,–
C[C@@H]1CN([C@@H](C)CO)C(=O)CCCn2cc(nn2)CO[C@H]1CN(C)S(=O)(=O)c1ccc(-n2cccn2)cc1,-1.95%,–
CN(CC(=O)NC(=O)Nc1ccccc1F)Cc1ccccc1,-15.6%,–
CCC(=O)N1CCc2cc(CNC(=O)Nc3ccccc3Cl)ccc21,-29.4%,–
Cc1ccc(C(=O)Nc2c(-c3ccccc3)[nH][nH]c2=O)cc1,-3.84%,–
COc1ccc(Oc2cn[nH]c2-c2ccc(OC)cc2O)cc1,–,25.9 µM (active)
O=C(COC(=O)c1cc[n+]([O-])cc1)Nc1ccc(Cl)c(C(F)(F)F)c1,-26%,–
O=C(CNS(=O)(=O)c1ccc2c(c1)OCCCO2)N1CCN(c2ccc(F)cc2)CC1,–,20.6 µM (active)
CCN(CC)CCN(C(=O)c1cc(Cl)sc1Cl)c1nc2cc3c(cc2s1)OCO3,-22.6%,–
Cc1nc(C)c(-c2nnc(-c3cccc(S(=O)(=O)N(C)C)c3)o2)cc1C(=O)NN,1.5%,–
Cc1ccccc1N1CCN(CCCN2C(=O)C3CCCCN3C2=O)CC1 (stereo unspecified),-24.5%,–
O=C(c1ccc(F)cc1)N1CCC(C(=O)N2CCN(S(=O)(=O)c3ccccc3Br)CC2)CC1,-22.5%,–
Cc1c(C)c(C)c(S(=O)(=O)N2CCC3(CC2)OCCO3)c(C)c1C,-19.7%,–
Cc1ccccc1OCC(=O)NNC(=O)c1cc(S(=O)(=O)N(C)C)ccc1N1CCCC1,-16.2%,–

Compound,"activity change, negative = growth inhibition",Potency
Cc1cc(C)cc(NC(=O)CCN2C(=O)c3ccccc3C2=O)c1,-4.76%,–
NNc1nnc(Cc2ccncc2)c2ccccc12,-16.8%,–
Cc1c(C(=O)N(C)CCc2cnn(C)c2)oc2c(F)cccc12,-4.88%,–
COc1cc(COCC(O)CN2CCN(Cc3ccc4c(c3)OCO4)CC2)cc(OC)c1OC (stereo unspecified),-5.21%,–
Cc1cccc(C)c1NC(=O)CNC(=O)c1ccc(N2CCOCC2)c([N+](=O)[O-])c1,-8.91%,–
Cc1c(NC(=O)CSc2nnc(-c3cccnc3)n2N)c(=O)n(-c2ccccc2)n1C,4.52%,–
CSCCC(NC(=O)c1ccco1)C(=O)Nc1cc(C)ccn1 (stereo unspecified),-18.2%,–
COc1cccc(NC(=S)NCc2ccco2)c1,-15.7%,–
COc1ccc(C(=O)NC(=S)N2CCNC(=O)C2CC(=O)OC(C)C)cc1 (stereo unspecified),-7.41%,–
O=C1CCN(Cc2ccc([N+](=O)[O-])cc2)CCN1[C@H](CO)Cc1ccccc1,-9.24%,–
CCCCCCN1C[C@@H](O)[C@H](n2cc(COC(=O)c3ccccc3)nn2)C[C@@H]1c1ccc(Cl)cc1,-19.1%,–
Cc1nc2nc(C)c(NS(=O)(=O)c3ccc(C(C)(C)C)cc3)c(=O)n2[nH]1,-11.1%,–
CN(C(=O)COC(=O)c1cc(-c2ccco2)nc2ccccc12)C1CCS(=O)(=O)C1 (stereo unspecified),-5.97%,–
COc1cc(OC)cc(C(=O)NC(C(=O)N2CCC2)C(C)C)c1 (stereo unspecified),-15.4%,–
CC(=O)c1c(C)n(-c2ccc(N(C)C)cc2)c2ccc(OCC(N)=O)cc12,–,18.4 µM (active)
COc1ccc(C(=O)NCc2cn3ccccc3n2)cc1,-7.24%,–
COc1cc(CNCc2ccc3c(c2)OCO3)c([N+](=O)[O-])cc1OC,-5.01%,–
N#CCC(=O)N/N=C/c1cn(Cc2ccc3ccccc3c2)c2ccccc12,–,5.8 µM (active)
CCOC(=O)Nc1ccccc1N1C(=O)c2ccccc2C1=O,-2.91%,–
CCc1nnc(NC(=O)CSCc2cc(=O)n3cc(C)sc3n2)s1,-17.7%,–
COC(=O)[C@@H](Cc1ccccc1)NC(=O)NCCc1ccccc1,0.102%,–
COc1ccccc1NC(=O)CCC(=O)OC(C)C(=O)c1ccccc1 (stereo unspecified),3.03%,–

Compound,"activity change, negative = growth inhibition",Potency
O=C(c1ccc(Cl)c(S(=O)(=O)N2CCCCC2)c1)N1CCCCCC1,-26.3%,–
Nc1ncnc2c1ncn2[C@@H]1O[C@H](C(=O)N2CCSC2)[C@@H](O)[C@H]1O,-29.7%,–
Cn1ncc([N+](=O)[O-])c1C(=O)Nc1cc(Cl)ccc1Cl,13.4%,–
CC(C)Oc1ccc(Cc2n[nH]c(=S)n2Cc2ccccc2)cc1Cl,-11.9%,–
O=C(Cn1cnc2c(oc3ccccc32)c1=O)Nc1ccc(OC(F)(F)F)cc1,-14.7%,–
Cc1ccc(NC(=O)Cn2c(=O)n(-c3ccccc3)c(=O)c3c4c(sc32)CCCC4)cc1,–,14.6 µM (active)
COc1cc2c(cc1CNC[C@H]1O[C@@H](n3cnc(C(N)=O)n3)[C@H](O)[C@@H]1O)OCO2,-13.9%,–
CC1(C)CC(=O)C=C(c2ccccc2CO)C1=O,-22%,–
CC(=O)Nc1ccc(S(=O)(=O)NCCC(=O)N2CCN(c3ccccc3Cl)CC2)cc1,–,20.6 µM (active)
Cc1ccc(C(=O)Nc2nnc(-c3ccncc3)s2)o1,-12.2%,–
COc1ccc(C2=NN(c3nc4ccccc4s3)C(=O)C2)cc1,–,20.6 µM (active)
O=[N+]([O-])c1ccccc1OCCCCN1CCCCC1,-1.52%,–
CN(C)CCCNC(=S)NCc1ccc(Cl)cc1,-11.7%,–
COc1cc(N2C(=O)CSC2=S)cc(OC)c1OC,-18.5%,–
O=C(CN1CCOCC1)N1CCCc2c1c(=O)oc1ccc(OCc3ccccc3)cc21,–,18.4 µM (active)
O=C(NCCCN1CCOCC1)c1cnn2c(-c3ccccc3)cc(-c3ccccc3)nc12,–,18.4 µM (active)
COCCCN1C(=O)c2ccc(C(=O)OCC(=O)NCc3ccccc3OC)cc2C1=O,1.23%,–
CC1=NNC(=O)C1CCC(=O)N/N=C\c1ccc(Cl)c(Cl)c1 (stereo unspecified),1.5%,–
Cc1ccc(NC(=O)NC(=O)c2ccccc2)cc1F,-13.6%,–
NC(=O)C1CCN(C(=O)c2ccc3c(=O)n(Cc4cccc(Br)c4)c(=S)[nH]c3c2)CC1,-0.901%,–
CC1CCN(C(=O)Cn2cc(C(=O)c3ccco3)c3ccccc32)CC1,-12.7%,–
OCCCC1CCCCN1Cc1nc(Cc2ccccc2Cl)no1 (stereo unspecified),-5.93%,–

Compound,"activity change, negative = growth inhibition",Potency
CN(C)c1ccc(/C=N\S(=O)(=O)c2ccccc2)cc1,-8.74%,–
C[C@H](CO)N1C[C@H](C)[C@@H](CN(C)C(=O)C2CCCCC2)OCc2cnnn2CCCC1=O,-22.6%,–
Cc1cccc(C)c1NC(=O)CNC(=O)c1c(C)nn(-c2ccccc2)c1C,-8.65%,–
CCCc1[nH]nc2c1C(c1c(C)nn(-c3ccccc3)c1Cl)C(C#N)=C(N)O2 (stereo unspecified),–,11.2 µM (active)
O=C(COC(=O)c1n[nH]c2ccccc12)Nc1ccccc1Br,-3.17%,–
C#CCOCCOCCOCCNc1nc(N2CCOCC2)nc(N2CCN(C(=O)[C@H](Cc3ccc(O)cc3)n3cc(CCO)nn3)CC2)n1,-10%,–
COc1ccc(C)cc1S(=O)(=O)NC1CCCCC1,0.565%,–
CC(=O)N(OCc1ccc(OC(C)C)c(Cl)c1)C(C)=O,2.14%,–
COc1cccc(-n2c(SCC(=O)NC3CCS(=O)(=O)C3)nc3ccccc3c2=O)c1 (stereo unspecified),3.4%,–
Cc1ccc(/C=N/NC(=O)c2sccc2OCc2ccc(F)cc2)cc1,–,16.4 µM (active)
CCCn1c(N)c(C(=O)CSc2nc3ccccc3c(=O)n2-c2ccc(OC)cc2)c(=O)[nH]c1=O,1.77%,–
O=C(Nc1cccc(C(F)(F)F)c1)c1cc(Br)cc(Br)c1O,–,11.9 µM (active)
CC(=O)c1c(C)[nH]c(C(=O)N2CCN(S(=O)(=O)c3ccc(F)c(F)c3)CC2)c1C,–,0.231 µM (active)
C=C(C)COc1ccc(-c2n[nH]c(C)c2-c2ccccc2)c(O)c1,–,14.6 µM (active)
O=C(c1ccccc1F)N1CCN(S(=O)(=O)c2ccc(Br)cc2)CC1,-17.3%,–
COc1ccc(C(=O)CCC(=O)Nc2ccc(Cl)cc2)cc1,1.8%,–
COc1cc(/C=N/NC(=O)Cc2ccccc2)cc(OC)c1OC,2.59%,–
CC1=C(C(=O)N2CCOCC2)CC(CC(=O)NCc2cccc3ccccc23)C(=O)N1CCC1=CCCCC1 (stereo unspecified),-11.8%,–
CN(c1ccccc1)S(=O)(=O)c1ccc(Cl)c(C(=O)NCCc2c[nH]c3ccccc23)c1,–,14.6 µM (active)
C[C@@H]1CN([C@H](C)CO)C(=O)CCCn2nncc2CO[C@@H]1CN(C)S(=O)(=O)c1cccc(C#N)c1,-19.4%,–
COc1ccc(-n2c(C)cc(C(=O)CN3C(=O)NC4(CCc5ccccc54)C3=O)c2C)cc1 (stereo unspecified),–,14.6 µM (active)
Cc1cc(C(=O)NC2CC(C)(C)Cc3c2cnn3-c2ccccc2)n[nH]1 (stereo unspecified),-10.9%,–

Compound,"activity change, negative = growth inhibition",Potency
COc1ccccc1CNC(=O)CCn1c(=O)sc2ccccc21,-4.97%,–
C=CCNC(=O)c1ccccc1SCc1c(C)noc1C,1.92%,–
COc1ccc(NC(=O)CN(C)C(=O)c2n[nH]c3ccccc23)cc1,-7.97%,–
O=S(=O)([N-]c1nc2ccccc2nc1-[n+]1ccc(Cc2ccccc2)cc1)c1ccc(Br)s1,–,14.6 µM (active)
Cc1cc2cc(CNC(=O)c3ccc(S(=O)(=O)N4CCOCC4)cc3)ccc2[nH]1,-2.39%,–
COc1cccc(NC(=O)CN(C)C(=O)CSCc2nc3scc(-c4cccs4)c3c(=O)[nH]2)c1,-4.16%,–
CCOC(=O)c1c(NC(=O)CSc2cn(CCNC(=O)c3cccc(C(F)(F)F)c3)c3ccccc23)sc2c1CCC2,-11.3%,–
COC(=O)c1onc(-c2c(OC)cc(OC)cc2OC)c1C(=O)OC,-5.28%,–
Cc1ccc(S(=O)(=O)NC(=O)Nc2nc(-c3ccc(F)c(F)c3)cs2)cc1,4.32%,–
COCCN(CCOC)c1nc(N)c2c(N)nc3c(c2c1C#N)CC(=O)N3Cc1ccc(Cl)cc1,-6.53%,–
COc1ccc(-n2cnnc2SCC(=O)Nc2cccc(S(N)(=O)=O)c2)cc1,-3.28%,–
COc1ccc(C(C(=O)NCc2ccccc2)n2c(=O)c(-c3ccccc3)nc3ccccc32)cc1 (stereo unspecified),–,14.6 µM (active)
C/C=C(\C)C(=O)O[C@H]1CC(C)=C2C(=O)C=C(C)C2[C@@H]2OC(=O)[C@@](C)(OC(=O)C=C(C)C)C21 (stereo partly specified),-19.3% [at 9.04 µM],–
Nc1nc(N)c(N=O)c(N)n1,-0.158%,–
O=C(Oc1cccc(C(=S)N2CCOCC2)c1)c1cccc(Cl)c1,2.82%,–
O=C(COC(=O)c1ccccc1NC(=O)c1ccco1)Nc1ccc2c(c1)OC(F)(F)O2,-10.2%,–
Cc1cc(-c2ccc(/C=N/n3cnnc3)o2)c([N+](=O)[O-])cc1C,-3.41%,–
CC(C)(C)c1ccc(NC(=O)COC(=O)CCc2nc3ccccc3c(=O)[nH]2)cc1,-11.3%,–
